Reference: PubChem BioAssay AID1619 (SRMLSC, 2009)
Hit rate of the full screen: of about 220,000 compounds, about 830 (0.38%) were called active.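 How the source made its calls: active means compound inhibiting the enzyme by more than half at any dose during confirmatory dose-response retesting; inconclusive means strong single-dose inhibitors picked by rank but not retested; inactive means the rest.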 Only a sample is shown. Potency and affinity values are given separately.

biological target: Leucine aminopeptidase (Plasmodium falciparum (isolate 3D7)) (UniProt Q8IL11); assay: P. falciparum M17LAP inhibitors, primary screen, biochemical, fluorogenic H-Leu-NHMec substrate, 1536-well (AID 1619); settings: recombinant M17LAP, H-Leu-NHMec fluorogenic kinetic assay; at 30 µM; active compounds read high;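 further: plate controls were full reaction with DMSO carrier for no effect and no enzyme background for full effect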
Sequence (Q8IL11 whole entry, looked up): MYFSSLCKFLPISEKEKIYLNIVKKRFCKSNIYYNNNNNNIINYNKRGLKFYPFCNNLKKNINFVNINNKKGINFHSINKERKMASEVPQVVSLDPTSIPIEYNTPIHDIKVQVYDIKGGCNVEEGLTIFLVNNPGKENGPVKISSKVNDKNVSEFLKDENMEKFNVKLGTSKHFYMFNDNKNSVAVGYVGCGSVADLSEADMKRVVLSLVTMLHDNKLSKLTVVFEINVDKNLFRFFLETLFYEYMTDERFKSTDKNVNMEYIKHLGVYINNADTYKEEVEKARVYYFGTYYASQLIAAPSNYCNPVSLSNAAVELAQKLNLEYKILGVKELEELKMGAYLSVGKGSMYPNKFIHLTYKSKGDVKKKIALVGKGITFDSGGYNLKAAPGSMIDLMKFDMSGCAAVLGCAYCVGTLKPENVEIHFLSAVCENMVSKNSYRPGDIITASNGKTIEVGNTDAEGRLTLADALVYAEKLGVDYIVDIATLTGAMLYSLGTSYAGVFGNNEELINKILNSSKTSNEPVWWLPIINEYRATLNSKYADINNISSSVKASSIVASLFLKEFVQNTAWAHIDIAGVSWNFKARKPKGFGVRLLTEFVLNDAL

inhibition, inactive:
O=C(Nc1ccccc1NS(=O)(=O)c1ccc(F)cc1)C1CCC1 6.59%
COc1ccc(-c2cn(-c3ccc(SC(F)F)cc3)c3[n+]2CCC3)cc1OC -11.9%
O=C(CCN1C(=O)c2ccccc2C1=O)Nc1cccnc1 11.6%
N#Cc1c(-c2ccccc2)ccnc1N1CCOCC1 0.41%
CCCCC(=O)NC(c1ccc(OC)c(OC)c1)c1c(O)ccc2ccccc12 (configuration not stated) 5.73%
C=CCNC(=S)Nc1cccc(N)c1 2.22%
Cc1cccc(NC(=O)Cn2nc([N+](=O)[O-])c(Br)c2C)n1 -0.63%
CCCn1c(/N=C/c2c[nH]c3ccccc23)nc2ccccc21 0.08%
CN(CCC#N)C(=O)COC(=O)/C=C/c1ccc2c(c1)OCO2 2.65%
COc1ccc(C2=CC3=C(Br)C(=O)C(C)(OC(=O)C4CCCC4)C(=O)C3=CO2)cc1 (configuration not stated) 22.1%
CCOC(=O)c1c(NC(=O)C2CC(Cl)=CCC2C(=O)O)sc2c1CC(C)(C)OC2 (configuration not stated) 42.4%
CC(=O)Nc1sc2c(c1C#N)CCC2 -2.63%
Cc1sc(NC(=O)C2CCCC2)c(C#N)c1C 3.61%
CC1(C)Cc2c(sc(NC(=O)Cc3ccccc3)c2C#N)CO1 20.3%
CC(=O)Nc1sc2c(c1C#N)CCCC2 -9.07%
Cc1sc(NC(=O)C2CCCO2)c(C#N)c1C (configuration not stated) 5.77%
Cn1nnnc1SCC(=O)Nc1cccc(S(=O)(=O)N2CCCC2)c1 -2.95%
O=C(Nc1nnc(SCc2ccccc2F)s1)c1ccco1 8.78%
Cc1ccc(NC(=O)Nc2cccc(Cl)c2)c(C(=O)O)c1 -7.94%
COc1ccc(OC)c(NC(=O)CN2C(=O)c3ccccc3S2(=O)=O)c1 23.2%
CCC(C)NC(=O)c1ccccc1NC(=O)CN1C(=O)c2ccccc2S1(=O)=O (configuration not stated) -2.81%
CCOC(=O)c1ccccc1NC(=O)CN1C(=O)c2ccccc2S1(=O)=O -15.2%
COc1ccc(C)cc1NC(=O)CN1C(=O)c2ccccc2S1(=O)=O 11.2%
C/C(=N\NC(=O)c1cccc(S(=O)(=O)N2CCCC2)c1)c1cccs1 0.78%
O=C(CN1CCN(c2ncc(C(F)(F)F)cc2Cl)CC1)NC(=O)NCc1ccccc1 -3.07%
Cn1c2c(c(=O)n3ncnc13)CCCC2 -2.57%
O=C(O)CCC(=O)Nc1ccc(OCC(=O)O)cc1 -3.01%
CCn1nnnc1SCC(=O)Nc1ccc(OC)cc1 3.82%
Cc1ccc(NC(=O)COC(=O)c2cccnc2)cc1 25.2%
O=C(COC(=O)c1cccnc1)Nc1ccccc1 2.57%
Cc1ccc(OCCCC(=O)Nc2ccc(Br)cc2)cc1 -1.62%
CCOc1ccc(NC(=O)CSc2nnc(CCNC(=O)c3ccc(OC)cc3)n2C)cc1 23.6%
CCn1c(CCNC(=O)c2ccc(OC)cc2)nnc1SCC(=O)Nc1ccccc1F 1.93%
O=C(O)Cn1nnnc1SCC(=O)Nc1ccccc1F 18.7%
Cc1ccccc1NC(=O)NCc1ccc2c(c1)OCO2 5.21%
O=C(c1cnsn1)N1CCN(c2ccccn2)CC1 -4.02%
Cc1nc(C(=O)O)nn1-c1ccc([N+](=O)[O-])cc1 0.22%
COc1cccc([C@@H]2Oc3ccc(OC)cc3C(=O)[C@H]2OC(=O)N[C@H](C)C2CCCCC2)c1 -23.2%
O=[N+]([O-])c1ccc2c(c1)/C(=N\O)c1ccccc1-2 2.49%
CN1CCN(c2ccc(C(CC(N)=O)NC(=O)Cc3ccc(Br)cc3)cc2[N+](=O)[O-])CC1 (configuration not stated) 5.26%
O=C(N/N=C\c1ccc2c(c1)OCO2)c1ccco1 26.4%
O=C(CSCCO)Nc1ccc(C2CCCCC2)cc1 6.11%
CCOc1ccc(NC(=O)CCC(=O)O)cc1 18%
CCn1nnnc1SCC(=O)Nc1ccc(OCc2ccccc2)cc1 4.99%
CCCCOc1ccc(C(=O)O)cc1 23.4%
CCCc1nnc(SCC(=O)Nc2ccc(OCC)cc2)n1N 30.4%
Nn1cnnc1SCC(=O)Nc1ccc(C2CCCCC2)cc1 -2.76%
CCOc1ccc(OCC)c(NC(=O)CSCC(=O)O)c1 2.8%
CCCCOc1ccc(CC(=O)NCC(=O)O)cc1 4.31%
O=C(Nc1nc2ccsc2c(=O)s1)c1ccco1 2.03%
COc1cc(/C=N/NC(=O)c2ccccc2Cl)ccc1Oc1ccc([N+](=O)[O-])cn1 3.71%
COC(=O)c1ccccc1NC(=O)c1ccccc1N(C)S(=O)(=O)c1ccccc1 -2.99%
CCN(C(=O)CCc1nc(-c2ccc(OC)cc2)no1)c1cc(OC)ccc1OC -5.65%
Cc1ccc(S(=O)(=O)N(C)CC(=O)OCC(=O)NC(c2ccccc2)c2ccccc2)cc1 11.4%
Cc1ccc(-c2ccc(/C=N/NC(=O)c3ccccc3O)o2)cc1 3.44%
COc1ccc(C(=O)Nc2nc3cc4c(cc3s2)OCCO4)c(OC)c1 -6.2%
Cc1ccc(NC(=O)NCc2ccccn2)cc1 5.76%
O=C(Cc1cccs1)NNC(=S)NC(=O)c1ccc(F)c(F)c1 7.14%
O=C(CCc1ccccc1)NNC(=S)NC(=O)c1ccc(Cl)cc1 92.7%
CC(C)(C)c1cc(CCC(=O)NN)cc(C(C)(C)C)c1O -14%
CC(=O)NC(=S)NNC(=O)CCc1ccccc1 21.3%
Cc1ccc(C(=O)NNC(=S)NC(=O)COc2ccccc2)cc1 16.5%
COc1ccc(C(=O)NC(=S)NNC(=O)COc2ccccc2)cc1 1.34%
COc1ccc(C(=O)NC(=S)NNC(=O)Cc2cccs2)cc1 41.2%
CC(C)(C)c1cc(CCC(=O)NNC(=O)c2ccco2)cc(C(C)(C)C)c1O -5.01%
CCOC(=O)N1CCC(N2C(=O)c3ccccc3C2Nc2ccc(S(=O)(=O)N3CCOCC3)cc2)CC1 (configuration not stated) 2.69%
Cc1cccc(NC(=O)CCCn2cc([N+](=O)[O-])cn2)n1 -2.41%
COc1ccc(OC)c(NC(=O)CSCC(=O)O)c1 6.02%
Cc1cc(C(=O)CCC(=O)N2CCN(S(=O)(=O)c3cccs3)CC2)c(C)s1 0.37%
CN1C[C@@H]2C[C@@H](c3cccn3-c3nccs3)N3CCC[C@@]23C1=O -0.22%
Cc1ccc(NC(=O)CN2CCCCCC2)cc1Br 9.91%
Cc1cc(C(=O)CCl)c(C)n1-c1cccc(S(=O)(=O)N2CCOCC2)c1 1.27%
Cc1cc(C(=O)COc2ccccc2[N+](=O)[O-])c(C)n1-c1cccc(S(=O)(=O)N2CCOCC2)c1 2.08%
CCSC1=C(C#N)C(c2ccccc2Cl)C(C(=O)c2cccs2)C(O)(C(F)(F)F)N1 (configuration not stated) -2.94%
O=C(CSc1ccc2c(c1)OCCO2)Nc1ncc(Cl)cc1Cl 33.8%
CC(Sc1ccc2c(c1)OCCO2)C(=O)Nc1ccc2c(c1)OCO2 (configuration not stated) 31.4%
CC(Sc1ccc2c(c1)OCCO2)C(=O)Nc1ccc(N2CCOCC2)cc1 (configuration not stated) -0.69%
CCCNC(=O)NC(=O)CSc1ccc2c(c1)OCCO2 -3.31%
CCOc1cc(S(=O)(=O)Nc2ccccc2CC)ccc1Cl 8.77%
Cc1nnc(SCC(=O)NN2C(=O)NC3(CCCCC3)C2=O)s1 0.53%
Nc1nnc(SCC(=O)NN2C(=O)NC3(CCCCC3)C2=O)s1 28%
O=C(CSc1nnc(NC2CCCCC2)s1)NC1CCS(=O)(=O)C1 (configuration not stated) 11.6%
O=C(CSc1nnc(NC2CCCCC2)s1)NCc1ccco1 1.38%
Cn1nc(C(=O)NNc2c(F)c(F)cc(F)c2F)c2ccccc2c1=O 10.2%
Cc1ccccc1Nc1nc(N)nc(CSc2nnnn2-c2ccccc2)n1 2.91%
CCCCn1nc(C(=O)Nc2cc(S(=O)(=O)N(C)C)ccc2C)c2ccccc2c1=O 0.9%
CCCN(c1ccc(C(=O)OC)cc1)S(=O)(=O)c1ccccc1 -1.32%
CC(=O)c1ccc(NC(=O)CSc2nnc(NC(=O)CN3CCOCC3)s2)cc1 28.4%
Cc1cccc(NC(=O)CSc2nnc(NC(=O)CN3CCCCC3)s2)c1 52.7%
Cc1cccc(C)c1NC(=O)CSc1nnc(NC(=O)CN2CCOCC2)s1 24.1%
CCc1ccc(Nc2nnc(SCC(=O)Nc3ccc(C(=O)O)cc3)s2)cc1 33%
Cc1cccc(Nc2nnc(SCC(=O)Nc3cccc(S(=O)(=O)N4CCCCC4)c3)s2)c1 33.5%
O=C(CSc1nnc(NC(=O)CN2CCOCC2)s1)Nc1ccccc1 27.4%
O=C(NCCN1CCN(c2ccccc2)CC1)c1ccc(NC(=O)C2CCCO2)cc1 (configuration not stated) -5.43%
CC1=CC(C2CC(=O)N(c3ccccc3C)C2=O)CC2C(=O)N(c3ccccc3C)C(=O)C12 (configuration not stated) 3.8%
CC1=C(C(=O)OCC2CCCO2)C(c2ccncc2)C2=C(CC(C)(C)CC2=O)N1 (configuration not stated) -16.9%
O=[N+]([O-])c1ccc2c(c1)C=C1CCCCC1(N1CCCCC1)O2 (configuration not stated) 9.55%
